The values that follow come from PubChem BioAssay AID2551 (National Center for Advancing Translational Sciences (NCATS), 2010).

Each structure is given as a SMILES string. Values joined by “and” are separate entries in the source; they are usually repeats but may differ in a detail not shown here. Identical values can stand only once. In all, about 310,000 compounds went through this assay and about 17,000 (5.5%) were called active. About 11% were inconclusive and are not listed. The call rests on the fitted dose curve; in most records, active means well fitted inhibition curve with a large enough effect; inconclusive means small, poorly fitted or top-dose-only effect, or effect the other way; inactive means no such curve, though single readings can be large or run the other way. The entries come from a sample that favours actives as a whole. Where a call stands in place of a potency, no number is given.
Potency means the concentration at half of the fitted maximal effect.

Sequence of Nuclear receptor ROR-gamma (Mus musculus) (P51450 whole entry, looked up, the tested form may be a part): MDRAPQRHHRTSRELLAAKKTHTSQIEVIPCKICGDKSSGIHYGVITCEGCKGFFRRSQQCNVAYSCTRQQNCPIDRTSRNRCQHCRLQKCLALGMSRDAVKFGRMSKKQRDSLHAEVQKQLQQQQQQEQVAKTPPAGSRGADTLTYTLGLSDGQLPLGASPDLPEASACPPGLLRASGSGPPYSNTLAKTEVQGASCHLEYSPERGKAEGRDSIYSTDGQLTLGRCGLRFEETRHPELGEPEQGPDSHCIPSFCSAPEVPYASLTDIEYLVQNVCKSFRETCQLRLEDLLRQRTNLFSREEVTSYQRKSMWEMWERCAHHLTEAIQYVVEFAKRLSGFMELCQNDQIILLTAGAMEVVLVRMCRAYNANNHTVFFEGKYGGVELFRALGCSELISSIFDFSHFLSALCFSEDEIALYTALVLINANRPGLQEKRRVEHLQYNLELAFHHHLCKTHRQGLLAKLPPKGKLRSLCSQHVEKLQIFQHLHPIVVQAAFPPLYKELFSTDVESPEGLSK

For the test, the target named is Nuclear receptor ROR-gamma (Mus musculus) (UniProt P51450). Briefly: qHTS for inhibitors of ROR gamma transcriptional activity. Further: nearly all actives have a fitted effect of over 60% in size. The conditions noted are these: Drosophila S2 Gal4-RORgamma UAS-luciferase reporter, 20 h; series mostly up to 53.6 µM. The text has this:
NIH Molecular Libraries Probe Production Network [MLPCN] NIH Chemical Genomics Center [NCGC] MLPCN Grant: R03 DA026211-01 Assay Provider: Dan Littman, New York University Assay Overview: The retinoic acid-related orphan receptor (ROR) gamma is a transcription factor that has a central role in the differentiation of Th17 cells, a subset of T helper cells that secrete the inflammatory cytokines IL-17, IL-17F, and IL-22. Th17 cells have been implicated in graft versus host disease, autoimmune disease and asthma. ROR gamma is induced in naive T helper cells in the presence of TGF-beta combined with IL-6, IL-21, or IL-23, and thereafter directs the expression of the Th17 lineage cytokines. To study the mechanism of action of ROR gamma, an insect cell-based assay was screened. This Drosophila Schneider cell line was stably transfected with two vectors: a gene expressing a fusion of the Gal4 DNA binding domain and ROR gamma transactivation domain under the control of the metallothionine promoter and a Photinus luciferase reporter regulated by the Gal4 binding site enhancer, UAS. […] Small molecule inhibitors of ROR gamma activity are detected by a decrease in luciferase reporter activity.
Assay Protocol Summary: For screening, 600 cells in 4 uL/well were dispensed into white solid 1536-well plates (Grenier) using a solenoid-based dispenser. Following transfer of 23 nL compound or DMSO vehicle by a pin tool, the plates were incubated 1 hr at ambient temperature, and 1 uL/well copper sulfate (700 uM final concentration) was added. The plates were centrifuged 15 s at 1000 RPM and incubated 20 hr at ambient temperature. After addition of 1.5 uL Photinus luciferase detection reagent, the plates were incubated 10 min at ambient temperature and then read by an ViewLux (Perkin Elmer) to detect luminescence. Keywords: NIH Roadmap, MLPCN, MLI, MLSMR, qHTS, NCGC, qHTS, nuclear hormone receptor, retinoic acid-related orphan receptor, ROR gamma
For the compound `CC(=O)c1ccc(N2CCN(C(=O)CCNC(=O)Cn3ccc4ccccc4c3=O)CC2)cc1`, the Potency entry was “inactive”.

For `Cc1ccc([N+](=O)[O-])cc1S(=O)(=O)N1CCCN(C)CC1`, the Potency result is “inactive”.

Regarding `CCN(CC)CC(=O)Nc1sc2c(c1C(=O)c1ccccc1C)CCC2`, the Potency was 7.08 µM (active).

With `CCOc1cccc(/C=N/N2C(=O)CSC2=S)c1O`, the Potency was 3.16 µM (active).

As for `CSc1ccc(S(=O)(=O)N2CCC(C(=O)NCc3ccncc3)CC2)cc1`, the Potency result is “inactive”.

On to `CCCn1nc(NC(=O)C(C)C)c2cc3cc(OC)ccc3nc21`, for which the Potency entry is “inactive”.

`CNC(=S)N1CCN(c2ccccn2)CC1`: the Potency entry is “inactive”.

In the case of `CCC(=O)c1ccc(OC(=O)/C=C/c2cc(OC)c(OC)c(OC)c2)cc1`, the Potency result is “inactive”.

As to `CC(=O)N1CCN(CC(c2ccccc2)c2ccccc2)CC1`, the Potency entry is “inactive”.

As for `Cc1ccc(C(=O)NC23CC4CC(CC(C4)C2)C3)c(Cl)c1`, the Potency entry is “inactive”.

Take `COc1cccc(CNC(=O)C2CCCN(S(=O)(=O)N3CC(C)CC(C)C3)C2)c1` (stereo not drawn): the Potency entry is “inactive”.

Take `O=C(O)c1ccccc1NC(=O)c1ccccc1-c1ccccc1C(=O)O`: the Potency entry is “inactive”.

For the compound `C=CCn1c(SCc2ccccc2)nc2c1c(=O)[nH]c(=O)n2C`, the Potency entry is “inactive”.

With `Cc1cccc(CSc2nnc(NC(=O)CSc3nnc(C)s3)s2)c1`, the Potency result was “inactive”.

On to `COc1ccc(C(=O)CCC(=O)Nc2ccc(Cl)cc2)cc1`, for which the Potency result is “inactive”.

Regarding `Cc1ccc(SC(CC(=O)c2ccc(C(C)(C)C)cc2)C(=O)O)cc1` (stereo not drawn), the Potency was 1.41 µM (active).

For the compound `CCCc1nn(C)c2c(=O)[nH]c(-c3cc(S(N)(=O)=O)ccc3OCC)nc12`, the Potency entry was “inactive”.

In the case of `CCOC(=O)c1sc(=NC(=O)c2ccc(Br)cc2)n(C)c1C`, the Potency result was “inactive”.

As for `C=CCSc1nc2c(c(=O)[nH]c(=O)n2C)n1Cc1ccccc1`, the Potency result was “inactive”.

Consider `CCn1c(-c2ccncc2)n[nH]c1=S`, for which the Potency was 5.01 µM (active).

For `O=C(O)CCCc1ccccc1`, the Potency result is “inactive”.

Consider `CCOc1cc(NC(=O)c2ccco2)c(OCC)cc1NC(=O)COc1ccccc1`, for which the Potency result was “inactive”.

In the case of `COc1cc(/C=N/O)ccc1OCc1ccc([N+](=O)[O-])cc1`, the Potency entry was “inactive”.

In the case of `CCN(CC(=O)Nc1ccc2c(c1)OCO2)S(=O)(=O)c1ccccc1`, the Potency result is “inactive”.

On to `Cc1cccc(-c2nc3ccccc3c(=O)n2NC(=O)Cc2ccc(Cl)cc2)c1`, for which the Potency entry was “inactive”.

On to `CC1=CC(C)(C)N(C(=O)CSc2nccn2C)c2cc(C)ccc21`, for which the Potency was 11.2 µM (active).

Regarding `Cc1nnnn1/C(=C\c1ccccc1)C(=O)OCC(=O)N1CC2(C)CC1CC(C)(C)C2` (stereo not drawn), the Potency was 5.01 µM (active).

Consider `CCn1c(=O)c2ccccc2n(CC(=O)N2CCCc3ccccc32)c1=O`, for which the Potency result was “inactive”.

Turning to `O=C(NC(=S)NC1CCS(=O)(=O)C1)c1cccc([N+](=O)[O-])c1` (stereo not drawn), the Potency result is “inactive”.

`CCOC(=O)Cn1c(SC)nc2sc3c(c2c1=O)CC(C)(C)OC3`: the Potency result is “inactive”.

Regarding `C/C(=N\NC(=O)c1ccccc1C)c1ccc(N2CCOCC2)cc1`, the Potency result is “inactive”.

Consider `O=C(CC1C(=O)NCCN1CC(c1ccccc1)c1ccccc1)NCC1CCOCC1` (stereo not drawn), for which the Potency result was “inactive”.

For the compound `CCOC(=O)N1CCN(C(=O)C(C)NC(=O)c2ccco2)CC1` (stereo not drawn), the Potency entry is “inactive”.

In the case of `COc1ccc(NC(=O)C2CCC(CNC(=O)[C@@H]3Cc4ccccc4CN3)CC2)cc1` (stereo partly drawn), the Potency entry is “inactive”.

Take `CCCCNC(=O)CN1C(=O)NC(Cc2ccccc2)(Cc2ccccc2)C1=O`: the Potency result is “inactive”.

`CNC(=O)N1c2ccccc2C=Cc2ccccc21`: the Potency result is “inactive”.

As to `CC(=O)/C(=N\Nc1ccc(Cl)cc1Cl)Sc1cccc2cccnc12`, the Potency is 3.16 µM (active).

With `CCCCC(c1nnnn1CS(=O)(=O)c1ccc(C)cc1)N1CCC(C(N)=O)CC1` (stereo not drawn), the Potency result is “inactive”.

In the case of `CC(C)(C)c1ccc(CN2C(=O)c3ccccc3S2(=O)=O)cc1`, the Potency entry was “inactive”.

Take `O=C(/C=C/c1ccc(Cl)cc1Cl)c1cccnc1`: the Potency is 2.82 µM (active).

As for `CC(C)(C)c1cc(C(=O)N/N=C/c2ccc([N+](=O)[O-])s2)n[nH]1`, the Potency result was “inactive”.

In the case of `COc1ccc(N(CC(=O)N2CCOCC2)S(=O)(=O)c2ccccc2)cc1Cl`, the Potency result was “inactive”.

For `O=[N+]([O-])c1cc([N+](=O)[O-])c(Oc2cc(F)cc(F)c2F)cc1NN1CCCCC1`, the Potency result was “inactive”.

On to `COc1ccc(C(C(=O)NC2CCCCC2)N(C(=O)c2snc(C(N)=O)c2N)c2ccccc2OC)cc1` (stereo not drawn), for which the Potency entry is “inactive”.

As for `Cc1ccccc1NC(=O)c1cc(S(=O)(=O)Nc2cccc(C(=O)O)c2)ccc1Cl`, the Potency result is “inactive”.

`CC(C)(C)n1nnnc1C(c1ccc(Cl)cc1)N1CCSCC1` (stereo not drawn): the Potency result was “inactive”.

As to `COc1ccc2c(c1)c(C(=O)N/N=C/c1cccs1)c(C)n2C`, the Potency is 15.8 µM (active).

Regarding `CCC(C)(C)n1nnnc1C(c1ccc(OC)c(OC)c1)N1CCN(C(=O)c2ccco2)CC1` (stereo not drawn), the Potency entry is “inactive”.

With `COc1ccc(-c2cc(C(F)(F)F)nc(SCC(=O)Nc3ccc4c(c3)OCO4)n2)cc1OC`, the Potency entry is “inactive”.

`Cc1ccccc1-c1nc(CS(=O)(=O)CC(=O)NC(C)c2ccccc2)c(C)o1` (stereo not drawn): the Potency entry is “inactive”.

In the case of `O=C(N/N=C/c1ccc2c(c1)OCO2)C(=O)N1CCCC1`, the Potency result was “inactive”.

Take `CC(C)c1nnc(NC(=O)COC(=O)/C=C/c2ccc([N+](=O)[O-])cc2)s1`: the Potency result is “inactive”.

For the compound `COc1ccccc1NC(=O)CCSc1nnc(-c2ccc(O)cc2)o1`, the Potency was 14.1 µM (active).

Regarding `CCC1C/C(=C/c2cccs2)C(=O)/C(=C/c2cccs2)C1` (stereo not drawn), the Potency entry is “inactive”.

Take `Cc1cc(NC(=O)c2cccc(N3C(=O)CCC3=O)c2)no1`: the Potency entry is “inactive”.

As to `COc1ccc(CN2CCN(Cc3ccc(OC)c(OC)c3OC)CC2)cc1`, the Potency result is “inactive”.

`CCOC(=O)CNC(=O)/C(=C\c1ccc(F)cc1)NC(=O)c1ccccc1`: the Potency result was “inactive”.

Regarding `Cc1cnc(CN(C)C(=O)C2CCC(=O)N(CCc3cccc(F)c3)C2)[nH]1` (stereo not drawn), the Potency result is “inactive”.

With `COc1ccc2nc(Nc3nc(-c4ccncc4)cs3)sc2c1`, the Potency entry is “inactive”.

With `COc1ccc(C2=NS(=O)(=O)N(C)C(C(=O)N3CCCCC3)=C2)cc1`, the Potency result is “inactive”.

Consider `COc1ccc(/C=C/c2noc(-c3ccccc3OC(C)=O)n2)cc1`, for which the Potency was 11.2 µM (active).

On to `COc1ccc(OCC(=O)NCCS(=O)(=O)N2CCN(c3ccc(F)cc3)CC2)cc1`, for which the Potency result was “inactive”.

For `CC1(C)Cc2ccccc2/C(=C/C(=O)c2ccccc2)N1`, the Potency result was “inactive”.

Turning to `COC(=O)c1cn(-c2ccccc2)nc1-c1cccnc1`, the Potency entry was “inactive”.

In the case of `COc1ccc(CNc2nc3c(c(=O)[nH]c(=O)n3C)n2Cc2ccccc2)cc1`, the Potency result is “inactive”.

As for `COc1cc(/C=N/O)cc(Br)c1OS(=O)(=O)c1ccc(C)cc1`, the Potency was 14.1 µM (active).

`Cc1ccc(NC2=C(Cl)C(=O)OC2OC(=O)c2ccccc2C)cc1` (stereo not drawn): the Potency result was “inactive”.

With `O=[N+]([O-])c1ccccc1S(=O)(=O)Nc1cccc2cccnc12`, the Potency was 501 nM (active) and 708 nM (active).
